Source: PubChem BioAssay (NCATS)
Results filed as inconclusive are left out. Values without a mark were called inactive. The source made the active and inactive calls. The call rests on the fitted dose curve; in most records, active means well fitted inhibition curve with a large enough effect; inconclusive means small, poorly fitted or top-dose-only effect; inactive means flat fitted curve, though single readings scatter.

System: KB-3-1
Test: Cytotoxic Profiling of Annotated Libraries Using Quantitative High-Throughput Screening (AID 1296008); further: nearly all actives have a fitted effect of over 60% in size
Settings: Five cell lines viability, CellTiter-Glo ATP luminescence, 48-72 h; max response: active compounds read low
Procedure, shortened: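 Cells exposed to compounds for 48 or 72 hr at 37 degrees Celsius. Viability read as ATP-coupled luminescence with CellTiter-Glo after 10 min at room temperature.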
On the % scale 0 is the no-effect control and ±100 the full control effect.

Structure (SMILES) | max response | outcome
C[C@]12CCC[C@](C)(C(=O)O)C1CCC13C=C(CO)C(CCC12)C3 (some centres not stated) | 2.91% | 
O=C(c1ccc(C#Cc2cccc(F)c2)cn1)N1CC2CC2C1 (configuration not stated) |  | inactive
C[C@H]1[C@H](C)CC[C@]2(C(=O)O)CC[C@]3(C)C(=CC[C@@H]4[C@@]5(C)C[C@@H](O)[C@H](O)[C@@](C)(CO)[C@@H]5CC[C@]43C)[C@H]12 |  | inactive
C/C=C/C=C/C(CC(=O)O)Nc1ccc(C=O)cc1 (configuration not stated) | 5.57% | 
C[C@@H]1O[C@@H](O[C@H]2[C@H](OC(=O)[C@]34CCC(C)(C)C[C@H]3C3=CCC5[C@@]6(C)C[C@H](O)[C@H](O[C@@H]7O[C@H](CO)[C@@H](O[C@@H]8O[C@H](CO)[C@@H](O)[C@H](O)[C@H]8O)[C@H](O)[C@H]7O)[C@@](C)(CO)C6[C@H](O)C[C@@]5(C)[C@]3(C)C[C@H]4O)OC[C@H](O)[C@@H]2O)[C@H](O)[C@H](O)[C@H]1O[C@@H]1OC[C@@H](O)[C@H](O[C@@H]2OC[C@](O)(CO)[C@H]2O)[C@H]1O (some centres not stated) |  | inactive
CC(C)(O)c1ccc2c(c1)C(=O)CC1[C@](C)(CO)CCC[C@]21C (some centres not stated) | -6.05% | 
CC(=O)C1CCC2(C)C3=C(CCC12C)C1(C)CCC(=O)C(C)(C)C1CC3 (configuration not stated) |  | inactive
C[C@@H]1C/C=C/C=C\C=C\C=C\[C@H](O[C@@H]2O[C@H](C)[C@@H](O)[C@H](N)[C@@H]2O)C[C@@H]2O[C@](O)(C[C@@H](O)C[C@H]3O[C@@H]3/C=C/C(=O)O1)C[C@H](O)[C@H]2C(=O)O | 3.12% | 
COC(=O)C[C@@H]1C(C(=O)O)=CO[C@@H](O[C@@H]2O[C@H](CO)[C@@H](O)[C@H](O)[C@H]2O)/C1=C\COC(=O)/C=C\c1ccccc1 | -0.0915% | 
CC1CCC2C(C(=O)O)=CC3C(O)C(C)(C)CC123 (configuration not stated) |  | inactive
CC(C)(O)/C=C1/C(=O)C(C)(C)C(=O)C(C)(C)C1(O)O[C@@H]1O[C@H](COC(=O)c2cc(O)c(O)c(O)c2)[C@@H](O)[C@H](O)[C@H]1O (some centres not stated) |  | inactive
Cc1cc(O)c(C(C)C)cc1O[C@@H]1O[C@H](CO)[C@@H](O)[C@H](O)[C@H]1O |  | inactive
O=C1CC(c2ccc([N+](=O)[O-])cc2)=NN1c1ccccc1 | 3.45% | 
C=C1[C@H]2[C@H](O[C@@H]3O[C@H](COC(=O)/C=C/c4cc(OC)c(O)c(OC)c4)[C@@H](O)[C@H](O)[C@H]3O)OC=C(C(=O)O)[C@H]2C[C@@H]1O |  | inactive
C/C=C(\C)C(=O)OC[C@H]1O[C@H](O[C@H]2O[C@H](CO)[C@@H](OC(=O)/C(C)=C/C)[C@H](O)[C@H]2O[C@@H]2O[C@H](CO)[C@@H](O)[C@H](O)[C@H]2O)[C@H](O[C@@H]2O[C@H](CO)[C@@H](O)[C@H](O)[C@H]2O)[C@@H](O)[C@@H]1O | 8.89% | 
CN1CC[C@@H](NC(=O)Nc2ccc(C#N)cc2)C[C@@H]1c1nc2ccccc2[nH]1 | -8.77% | 
O=C(O)c1cc(O[C@@H]2O[C@H](CO[C@@H]3OC[C@@H](O)[C@H](O)[C@H]3O)[C@@H](O)[C@H](O)[C@H]2O)c2ccccc2c1O |  | inactive
O=c1ccn(C2OC(CO)C(O)C2O)c(=O)[nH]1 (configuration not stated) |  | inactive
Clc1ccc(CN[C@H]2CCN(c3ncc(Br)cn3)C2)c(Cl)c1 | -14.8% | 
C=C1C(=O)OC2/C=C(\C)CC/C=C(\C(=O)O)CC/C=C(\C)CCC12 (configuration not stated) | 5.52% | 
C=CC1(C)C=C2C(=O)CC3C(C)(C)CCCC3(C(=O)O)C2(O)CC1 (configuration not stated) |  | inactive
COc1c(C)c2c(c(O)c1C/C=C(\C)CC/C=C(\C)CCC(=O)O)C(=O)OC2 |  | inactive
CNC(=O)COC(=O)NCCC1CCN(c2cccc(C)n2)CC1 | 9.28% | 
Cc1nn(C)c(COc2ccc(N3CCN(S(=O)(=O)N(C)C)CC3)cc2)c1-c1cccc2c(CCCOc3cccc4ccccc34)c(C(=O)O)n(CCN3CCOCC3)c12 | 3.5% | 
CCCCS(=O)(=O)Nc1ncnc(OCCOc2ncc(Br)cn2)c1-c1ccc(Br)cc1 |  | inactive
C[C@H]1C[C@H]2[C@@H]3CCC4=CC(=O)C=C[C@]4(C)[C@@]3(F)[C@@H](O)C[C@]2(C)[C@@]1(O)C(=O)COP(=O)(O)O |  | inactive
CC(C)(O)c1ccc2c(c1)C(O)CC1C(C)(C(=O)O)CCCC21C (configuration not stated) | 3.03% | 
